Entries with a potency or affinity are not part of this list. Calls of active or inactive are those of the source. The rule behind the calls is not given here.
Test: CCR5-tropic HIV-1 fusion blockers – cell-based, CCR5-tropic Env, dose response (AID 2279)
Conditions: CCR5-tropic HIV-1 Env, reporter read-out; series mostly up to 50 µM

outcome, inactive:
COC(=O)c1sc(-c2ccc(C(C)(C)C)cc2)cc1NC(=O)COCC(=O)O
O=C(CCCN1C(=O)/C(=C/c2cccs2)SC1=S)Nc1ccc(O)c(C(=O)O)c1
Cc1cc(Cl)ccc1OC(C)C(=O)Nc1ccc(C(=O)Nc2ccccc2C(=O)O)cc1 (stereo unspecified)
Cc1cc(/C=C2/C(=N)N3C(=NC2=O)SN=C3S(C)(=O)=O)c(C)n1-c1ccccc1
N#Cc1c(-c2ccccc2)nc(SCc2ccc(Cl)cc2)[nH]c1=O
O=C(CCN1C(=O)/C(=C/c2cccs2)SC1=S)Nc1ccc(C(=O)O)c(O)c1
CCc1ccc(N=C2NC(=O)/C(=C/c3cc(Br)c(OCC(=O)O)c(OC)c3)S2)cc1
COc1ccc(-c2coc3c(C)c4oc(=O)c(CCC(=O)O)c(C)c4cc23)cc1
Cc1ccccc1N=C1NC(=O)/C(=C/c2cccn2-c2cccc(C(=O)O)c2)S1
O=C(O)CN1C(=O)/C(=C\c2cc(Br)ccc2OCc2ccc(Cl)cc2Cl)SC1=S
CCc1nnc(NS(=O)(=O)c2ccc(N/C=C(\C=O)c3nc4cc(Cl)ccc4o3)cc2)s1
COC(=O)c1sc(-c2ccc(C(C)(C)C)cc2)cc1NC(=O)CSCC(=O)O
O=C(CCN1C(=O)/C(=C\c2ccccc2F)SC1=S)Nc1ccc(C(=O)O)c(O)c1
CSc1nc(SCC(=O)O)c2sc3nc(-c4ccccc4)c4c(c3c2n1)CCC4
N#Cc1c(-c2ccccc2)nc(SCc2cccc(Cl)c2)[nH]c1=O
O=C(CN1C(=O)/C(=C2\SC(=S)N(CCS(=O)(=O)O)C2=O)c2ccccc21)Nc1cccc(Br)c1
COc1ccc(OC)c(/C=C2\SC(=S)N(NS(=O)(=O)c3ccc(C)cc3)C2=O)c1
CCOC(=O)c1c(N2C(=O)Nc3cc(Cl)c(Cl)cc3N2O)sc2c1CCCCC2
Cc1ccc(/C=C2\SC(=S)N(CCCC(=O)Nc3ccccc3C(=O)O)C2=O)cc1
Oc1c(Br)cc(Br)c(/C=N/n2c(-c3ccccc3)n[nH]c2=S)c1Br
O=S(=O)(Nc1nc(-c2sccc2Cl)cs1)c1cc(Cl)ccc1Cl
